Assay outcomes deposited in PubChem BioAssay by National Center for Advancing Translational Sciences (NCATS).
GCN5L2 inh = GCN5L2 (KAT2A) acetyltransferase inhibition; Q92830; GCN5L2 HAT assay, ThioGlo1 CoA-SH fluorescence; Potency, µM (series often up to 58.9 µM), inactives show top-dose activity change, negative = inhibition, actives largely listed as inhibitors; 0.21% of 390,000 active; note: % is set by controls: 0 for no effect and ±100 for the full control effect
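GCN5L2 (20 nM) in 50mM HEPES pH 7.5, 0.1mM EDTA, 0.01% Tween-20 preincubated 15 min with compounds at room temperature. Reaction started with H3(1-25) 75uM, acetyl-CoA 70uM, ThioGlo1 50uM; CoA-thiol fluorescence (Ex340/Em540) read at 0 and 20 min.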
PTHR1 ag = activates the human parathyroid hormone receptor PTHR1. Q03431. HEK293 GP2 PTHR1 cells, GloSensor cAMP luminescence, 1 h. Potency, µM (series often up to 115 µM), inactives show at the highest dose activation, actives largely listed as activators. 0.075% of 410,000 active; note: nearly all actives have a fitted effect of over 55% in size
Target sequence (Q03431 whole entry, looked up): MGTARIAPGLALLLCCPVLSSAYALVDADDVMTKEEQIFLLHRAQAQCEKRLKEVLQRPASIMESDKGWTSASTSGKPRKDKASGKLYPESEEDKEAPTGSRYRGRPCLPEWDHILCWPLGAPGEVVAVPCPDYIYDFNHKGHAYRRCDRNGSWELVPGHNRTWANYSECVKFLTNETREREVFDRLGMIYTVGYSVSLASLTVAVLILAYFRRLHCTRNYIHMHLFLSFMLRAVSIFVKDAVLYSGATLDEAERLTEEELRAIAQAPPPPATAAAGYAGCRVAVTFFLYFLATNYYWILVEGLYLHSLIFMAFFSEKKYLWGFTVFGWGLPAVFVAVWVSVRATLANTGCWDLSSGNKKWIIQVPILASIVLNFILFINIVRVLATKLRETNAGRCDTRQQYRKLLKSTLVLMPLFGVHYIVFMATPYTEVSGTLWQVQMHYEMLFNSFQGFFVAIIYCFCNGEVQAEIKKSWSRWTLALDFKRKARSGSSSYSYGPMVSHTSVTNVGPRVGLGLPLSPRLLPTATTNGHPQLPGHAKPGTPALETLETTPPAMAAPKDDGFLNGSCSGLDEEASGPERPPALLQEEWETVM
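HEK-293-derived GP2 cells expressing PTHR1 and a GloSensor cAMP reporter, 3,000/well, plated overnight, given luciferin plus IBMX (each 0.5 mM as added) for 1 h at 37 °C, then compound for 1 h at 37 °C. Luminescence was read after 15 min at room temperature.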
GLP1R ag = activates the human GLP-1 receptor; P43220; Potency, µM (highest dose often 45.6 µM), for inactives: top-dose activation, actives largely listed as activators; AID 624172; 0.007% of 380,000 active; HEK293 GLP-1R CRE-luciferase, luminescence, 4-6 h; cells express a hypersensitive GLP-1R form; note: % of control where 0% means no effect
GLP-1R inv ag = GLP-1 receptor (human) inverse agonism; P43220; HEK293 GLP-1R CRE-luciferase, luminescence, 24 h; GLP-1R form is constitutively active; Potency, µM (series often up to 38.3 µM), without a hit: at the highest dose activity change, negative = inhibition, most hits filed as inhibitors; 1.6% of 410,000 active; note: % is set by controls: 0 for no effect and ±100 for the full control effect; nearly all actives have a fitted effect of over 55% in size
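qHTS in 1536-well format: reporter HEK293 cells expressing constitutive GLP-1R activity in DMEM + 10% Nu serum, 24 hr with compounds at 37 deg C, luminescence read after 12 min with detection reagent.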
RGS4 inh = human RGS4 inhibition; P49798; Transcreener GDP fluorescence polarization, RGS4-accelerated GTP hydrolysis; Potency, µM (series often up to 114 µM), without a hit: at the top dose activity change, negative = inhibition, hits mostly inhibitors; 0.039% of 390,000 active; AID 504845; note: % is set by controls: 0 for no effect and ±100 for the full control effect; nearly all actives have a fitted effect of over 75% in size
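MLSMR compounds (23 nl, pin-transferred) preincubated 10 min at room temperature with a 500nM (2x) first reagent, then RGS4 at 900nM (2x) plus Transcreener GDP mix added; fluorescence polarization (620/688 nm) read before and after 90 min at 30 °C.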
GLP1R cytotox = cytotoxicity in counter-screen for GLP-1R inverse agonists; HEK293 cAMP-luciferase reporter cells, luminescence, 24 h; Potency, µM (highest dose often 38.3 µM), for inactives: top-dose activity change, negative = inhibition, most hits filed as inhibitors; 0.13% of 410,000 active;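 note: loss of luciferase light is scored as toxicity; % is set by controls: 0 for no effect and ±100 for the full control effect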
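Here, cytotoxicity is scored as loss of luminescence. The MLSMR collection was tested on cells seeded in medium containing 10% Nu serum, with a 24 hr compound exposure preceded by 12 hours of culture.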
* = called active by the depositor; i = inactive; ? = inconclusive; nt = no result given; [ ] = dose if it differs, or a comment. Sampled rows, rich in hits. Any-hit rate of the full collection: about 1.8%. Calls come from the whole dose curve; as a rule, active = well fitted curve in the direction sought with a large enough effect; inconclusive = small, poorly fitted or top-dose-only effect, or another doubt; inactive = no such curve, though single readings can be large; an effect the other way counts as inactive or inconclusive. Potency is the fitted concentration of half-maximal effect.

SMILES | GCN5L2 inh | PTHR1 ag | GLP1R ag | GLP-1R inv ag | RGS4 inh | GLP1R cytotox
Cc1cc(C)nc(NC(=S)NC(=O)c2ccccc2F)n1 | nt | i | 11.8% | 14.9% | -0.2% | -22.0%
N[C@H](Cc1c[nH]c2ccccc12)C(=O)O | ? | nt | 18.6% | nt | 21.2µM* | nt
CC(C)(C)OC(=O)N(CCc1ccccc1)Cc1cccc(OCc2cccc(NC(=O)C3CCC3)c2)c1 | nt | -18.1% | -1.9% | ? | -1.8% | 6.7%
CN1CCN(c2ccc(Nc3c4ccccc4nc4ccccc34)cc2)CC1 | -4.7% | nt | nt | nt | nt | nt
O=C(CC(=O)Nc1ccccc1F)Nc1ccccc1F | -25.5% | -2.5% | 16.1% | 13.7% | -3.9%[56.9 µM] | -0.7%
CCCCN(CC)CCNC(=O)C1CCCN(c2ncnc3onc(C)c23)C1 (stereo not given) | 1.0% | -4.4% | nt | 0.9% | -14.6% | 3.2%
COC(=O)c1nc(NC(=S)NC(=O)c2cccs2)sc1C | 0.5% | -6.9% | 1.2% | -5.1% | -27.8% | -7.8%
Cc1cc(C)nc(S/C=C/C(=O)c2ccccc2F)n1 | -10.7% | -89.4% | 2.5% | ? | ? | 3.55µM*
Cn1ncc(Br)c1C(=O)NC12CC3CC(CC(C3)C1)C2 | -5.2% | i | 5.9% | 10µM* | 1.8% | -16.1%
CCOc1ccc(S(=O)(=O)Nc2ccc3c(c2)N(C(C)=O)CCC3)cc1 | 16.9% | -29.9% | nt | 3.6% | -9.1% | -5.9%
Cc1cc2c(cc1S(=O)(=O)NCc1ccccc1Cl)OCC(=O)N2 | -11.8% | i | nt | 22.2% | 3.1% | -2.9%
O=C(NCc1nnc(SCc2ccc(F)cc2)n1-c1ccc(F)cc1)C12CC3CC(CC(C3)C1)C2 | -5.3% | i | 1.7% | 7.08µM* | -5.8% | ?
CCOc1ccc2[nH]c(=O)c(CN(Cc3cccs3)Cc3nnnn3C(C)(C)CC)cc2c1 | -18.5% | -8.7%[57.5 µM] | 0.7% | ? | 20.9% | 11.2µM*
COc1ccccc1NC(=O)C1=C(C)Nc2nc(SCc3ccccc3)nn2C1c1cccs1 (stereo not given) | 13.5% | i | nt | 18.1% | 12.6% | 0.4%
O=C(NC(=S)Nc1ccc(Oc2ccc(Cl)cc2)cc1)c1ccccc1 | ? | -18.3%[57.5 µM] | -5.9% | 12.6µM* | ? | ?
O=C(COc1ccc(-c2nnc(N3CCCCC3)c3ccccc23)cc1)N1CCCCC1 | 0.2% | -17.0%[57.5 µM] | 2.0% | 10µM* | -1.7% | -0.1%
Cc1cc(C)c(S(=O)(=O)/N=C2/C=C(Sc3ncn[nH]3)C(=O)c3ccccc32)cc1C | 11.2µM* | -10.7% | -33.4% | 10µM* | -121.2% | ?
COc1ccc(/C(C)=N/NC(=S)NCCc2ccccc2)c(O)c1 | -16.6% | -0.9% | 8.3% | 2µM* | -21.4% | ?
CCOC(=O)c1c(NC(=O)CSc2nnc(Cc3ccccc3)o2)sc(C(C)=O)c1C | -4.5% | -67.7%[57.5 µM] | -1.5% | 0.0% | 0.2% | -10.0%
O=[N+]([O-])c1ccc(COc2ccc(CN3CCOCC3)cc2)cc1 | nt | -50.0% | 6.8% | ? | -22.6% | -4.2%
O=C(CSc1ccccc1)N1CCc2c([nH]c3ccccc23)C1c1ccc(F)cc1 (stereo not given) | -3.9% | i | nt | ? | 8.5% | -5.9%
CC(O)CNCCCOc1ccc(Cl)cc1C(C)(C)C (stereo not given) | -2.8% | -10.5% | 0.3% | 1.58µM* | 2.2% | ?
Cc1[nH]c2ccccc2c1C(=O)CN1C(=O)NC(C)(c2ccc(Cl)cc2Cl)C1=O (stereo not given) | -3.5% | i | 17.1% | 12.6µM* | -19.1% | ?
CCc1ccc(C(=O)c2cn(CC(=O)Nc3ccc4c(c3)OCO4)c3ccc(OC)cc3c2=O)cc1 | -27.1% | i | 0.0% | -16.0% | ? | 1.3%
CCC(C)NC(=S)Nc1ccc2nc(N3CCN(CC)CC3)cc(C)c2c1 (stereo not given) | -1.5% | 4.4% | -0.7% | 3.55µM* | 27.3% | ?
SMILES | GCN5L2 inh | PTHR1 ag | GLP1R ag | GLP-1R inv ag | RGS4 inh | GLP1R cytotox
CCC(=O)Oc1c(S(=O)(=O)c2ccc(C)cc2)c(C)nn1C(C)(C)C | 0.5% | -24.6% | -10.2% | ? | -19.0% | ?
COc1ccc(COc2cc(-c3cccc(OC)c3)nc3ccc(NC(=O)c4cccnc4)cc23)cc1 | 2.8% | i | 12.1% | 2.82µM* | 16.3% | -20.1%
Cc1cccc(C)c1Nc1sc(C(=O)c2ccccc2)c(N)c1C(=O)Nc1ccc(F)cc1 | 0.4% | -34.6% | nt | 11.2µM* | 2.9% | -22.0%
Cc1ccccc1Nc1c(-c2ccc(N3CCOCC3)cc2)nc2ccc(Cl)cn12 | -15.9% | -8.7% | nt | 10µM* | -19.3% | 16.5%
Cc1nc(N)nc(N)c1CCCc1ccc(Cl)c(Cl)c1 | nt | -14.2% | 11.5% | 7.08µM* | -1.7% | -30.4%
COc1ccc(C(=O)N/C(=C/c2cccs2)C(=O)N2CCN(C)CC2)cc1 | nt | -13.7% | -2.8% | 5.6% | nt | 4.4%
C/C(=N\NC(=S)NCc1ccccc1)c1cccs1 | -8.9% | 0.9% | 19.0% | ? | -27.2% | 3.55µM*
Cc1noc(C)c1-c1nc(NCc2ccccc2)c2ccccc2n1 | 25.1µM* | nt | nt | nt | nt | nt
O=C(CNc1ccc(C(F)(F)F)cc1)Nc1cccc(S(=O)(=O)N2CCCC2)c1 | -14.6% | -59.7% | 8.3% | ? | 9.9% | -10.6%
CC(C)(C)NC(=O)CON=C1c2ccccc2-c2ccccc21 | -3.4% | -11.8% | 12.1% | ? | 5.8% | -1.6%
COc1ccc(NC(=O)CC2C(=O)N(Cc3ccccc3)C(=S)N2CCN2CCOCC2)cc1 (stereo not given) | -12.9% | i | -1.5% | -11.5%[0.307 µM] | 5.9% | -5.9%[0.307 µM]
CCCn1nnnc1NCc1ccc(C(C)C)cc1 | -6.6% | i | 6.5% | 5.1% | -32.3% | 18.1%
C=CCc1cccc(/C=N/NC(=O)CCC(=O)Nc2ccc(F)cc2)c1O | 2.8% | -6.8% | 2.9% | ? | 3.6% | 6.3%
NC(=S)Nc1nc2ccccc2s1 | -14.9% | -11.1% | 7.9% | 4.47µM* | -43.9% | ?
CCN(c1ccccc1)S(=O)(=O)c1nnc(NC(=O)COc2ccc(OC)cc2)s1 | -3.5% | i | nt | ? | 12.0% | -9.2%
